# Screen size: about 340,000 compounds; about 3,300 (0.97%) were called active.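 Rule for the calls: active = mean activation above about 17%, with every replicate also reaching it (limit read from the data, passing the limit was not always enough); inconclusive = only one of the two conditions met; inactive = the rest.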 For the sample, actives were picked, then their nearest neighbours and some compounds at random.
# Molecular target: Protein FosB (Mus musculus) (UniProt P13346)
# Test: enhancers of mouse delta FosB DNA binding – biochemical, fluorescence polarization, TAMRA-CDK5 oligo, single point, primary screen (AID 493131);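 note: fluorescence polarization rise as delta FosB binds a TAMRA Cdk5 AP-1 oligo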
# Details: purified delta FosB, at 25 µM, stronger effect = higher value, percent of positive-control signal above neutral wells
# Protein FosB (Mus musculus), sequence (P13346 whole entry, looked up): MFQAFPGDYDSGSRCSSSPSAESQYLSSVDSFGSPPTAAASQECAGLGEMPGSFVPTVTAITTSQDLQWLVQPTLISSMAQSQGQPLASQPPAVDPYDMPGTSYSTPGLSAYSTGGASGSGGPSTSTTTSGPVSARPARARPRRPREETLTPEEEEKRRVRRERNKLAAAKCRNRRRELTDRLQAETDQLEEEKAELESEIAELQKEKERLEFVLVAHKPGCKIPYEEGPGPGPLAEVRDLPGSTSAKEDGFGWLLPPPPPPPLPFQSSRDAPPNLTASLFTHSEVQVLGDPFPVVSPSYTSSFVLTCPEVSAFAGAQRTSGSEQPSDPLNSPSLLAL
row,Structure (SMILES),activation
1,CCn1cc(C(=O)OCC(=O)Nc2cccc(C)c2)c(=O)c2ccc(C)nc21,-9.83% (inactive)
2,CC(=O)Nc1ccc(S(=O)(=O)N2CCSCC2)cc1,-10.4% (inactive)
3,O=C(NCc1ccc2c(c1)OCO2)c1c(-c2ccsc2)sc2ccccc12,-2.79% (inactive)
4,CNc1nc(SC)nc(N(C#N)CC(=O)OC)n1,0.989% (inactive)
5,O=C(/C=C/c1ccc(F)cc1)NC(=S)NNC(=O)c1cccnc1,-8.6% (inactive)
6,COc1cc(C(C)=O)ccc1OC(C)C(=O)Nc1ccc(S(=O)(=O)N2CCCC2)cc1 (configuration not stated),-5.8% (inactive)
7,CCOC(=O)N1CCC(NC(=O)C(C)n2c3ccccc3c3cnn(C)c(=O)c32)CC1 (configuration not stated),-6.6% (inactive)
8,Cc1ccc(C)c(NC(=O)C(OC(=O)c2ccc(C)s2)c2ccccc2)c1 (configuration not stated),23.6% (active)
9,CCN(CC(=O)NCc1cccs1)c1nnnn1-c1ccccc1,1.6% (inactive)
10,CCNC(=O)COC(=O)/C=C/c1c(C)nn(Cc2cccc(OC)c2)c1Cl,-7.6% (inactive)
11,Oc1c(C(c2ccco2)N2CCC3(CC2)OCCO3)sc2ncnn12 (configuration not stated),-7.56% (inactive)
12,COC(=O)CN1C(=O)N/C(=C/c2ccc(OC)c(C)c2OC)C1=O,-0.812% (inactive)
13,COc1ccc2sc(N(CCCN(C)C)C(=O)c3ccc(S(=O)(=O)N(C)C4CCCCC4)cc3)nc2c1,15.3% (inactive)
14,O=C(Cc1nc2ccccc2[nH]c1=O)c1ccc(Cl)cc1,25% (active)
15,COc1cc2ccccc2cc1C(=O)Nc1ccccc1C,-12.4% (inactive)
16,C#Cc1ccc([C@@H]2C=C(C(=O)O)O[C@H](OCCCCO)C2)cc1,-5.67% (inactive)
17,COc1ccc2sc(-c3ccc(N(C)C)cc3)c(-c3ccc4cc[nH]c4c3)c2c1,-4.04% (inactive)
18,CSc1nc2c(c(=O)[nH]1)C(c1cccc(Cl)c1Cl)CC(=O)N2 (configuration not stated),-2.19% (inactive)
19,COC(=O)C1=C(O)/C(=C/c2ccc(OCC(=O)Nc3ccccc3)cc2)N=C1C,13.8% (inactive)

row,Structure (SMILES),activation
1,COC(=O)c1cccnc1NC(=S)NC(C)C,-6.13% (inactive)
2,Cc1cc(C)c2nc3nc(C)cc(C)c3c(N)c2c1,25.9% (active)
3,CCc1ccc(NC(=O)c2ccc(Cn3cc([N+](=O)[O-])cn3)cc2)cc1,4.46% (inactive)
4,CCOc1ccc(N(C)S(=O)(=O)c2cnc[nH]2)cc1,-0.199% (inactive)
5,CC(C)C[C@H]1CN([C@@H](CC(C)C)CN2CCC[C@@H]2CN2C(=O)C(=O)NC[C@@H]2Cc2ccccc2)C(=O)C(=O)N1CCc1ccccc1,-16% (inactive)
6,COc1cccc(/C=N/NC(=O)CNC(=O)c2ccc(S(=O)(=O)N3CCOCC3)cc2)c1OC,1.33% (inactive)
7,O=S(=O)(NCC1CN(S(=O)(=O)c2ccc3c(c2)OCCO3)C1)c1c(F)cccc1F,2.95% (inactive)
8,Cc1cccc(CSc2nc3c(c(=O)n2C)SCC3)c1,-8.87% (inactive)
9,CCc1ccc(C(=O)OCC(=O)NCC(F)(F)F)cc1,-1.18% (inactive)
10,Cc1ccc(C(=O)NNC(=O)c2cc3cc4ccccc4nc3s2)cc1,26.4% (active)
11,Cc1ccc(S(=O)(=O)N2CCN(C(=O)COC(=O)/C=C/c3cccc(Cl)c3)CC2)c(C)c1,-10.6% (inactive)
12,O=C(O)c1cccnc1NC1CCCC1,1.59% (inactive)
13,O=C(Nc1ccc(N2CCCC2=O)cc1)c1cncc(Br)c1,-1.59% (inactive)
14,O=C(N/N=C/c1cccc(Br)c1)c1ccc(N2CCCC2=O)cc1,86.6% (active)
15,CC(Oc1cc2oc(=O)c3c(c2cc1Cl)CCCC3)C(=O)NCc1ccncc1 (configuration not stated),-1.99% (inactive)
16,O=C(N/N=C/c1ccco1)c1csc2c1CCCC2,2.38% (inactive)
17,Cc1ccccc1Nc1nc(N)nc(COC(=O)CCC(=O)c2ccc(F)cc2)n1,-1.04% (inactive)
18,Cn1ccc(=Nc2ccc(NC(=O)c3ccc(N=c4ccn(C)c5ccc([N+](=O)[O-])cc45)cc3)cc2)cc1,62.2% (active)
19,CCN1CCN(c2nc(Nc3cccc(F)c3)nc(N)c2[N+](=O)[O-])CC1,10.8% (inactive)

row,Structure (SMILES),activation
1,COc1ccc(OC)c(NC(=O)Cn2c(=O)oc3ccccc32)c1,-3.42% (inactive)
2,Cc1ccc(Cn2nnc3c(=O)n(CC(=O)N4CCCCC4)cnc32)cc1,3.79% (inactive)
3,CCc1cccc(NC(=O)COC(=O)c2cc(=O)c3ccccc3o2)c1,-5.91% (inactive)
4,COc1ccccc1NC(=O)C1=C(C)Nc2nnnn2C1c1cccc(Br)c1 (configuration not stated),27.9% (active)
5,COC(=O)c1cc(C(=O)N(Cc2ccccc2)c2ccccn2)cc([N+](=O)[O-])c1,-5.79% (inactive)
6,O=C(NCc1ccc2c(c1)OCO2)c1cc([N+](=O)[O-])ccc1N1CCOCC1,5.71% (inactive)
7,CCCCn1c(N)c(N(CC(C)C)C(=O)c2ccc(-n3c(C)ccc3C)cc2)c(=O)[nH]c1=O,8.61% (inactive)
8,CC(C)c1cc(C(=O)O)on1,5.07% (inactive)
9,COc1ccc(NC(=O)C2CCN(S(=O)(=O)c3ccc4[nH]c(=O)oc4c3)CC2)c(OC)c1,1.87% (inactive)
10,CC(=O)c1ccc(NC(=O)C2CC(=O)Nc3nc4ccccc4n32)cc1 (configuration not stated),19.8% (active)
11,O=C(COCc1cc(-c2ccc3c(c2)OCO3)on1)N1CCN(c2cccc(Cl)c2)CC1,-10.2% (inactive)
12,COC(=O)c1ccc(S(=O)(=O)N2CCc3ccccc3C2)cc1,-1.34% (inactive)
13,CC(=O)c1cccc(NC(=O)[C@@H](NC(N)=O)C(C)C)c1,2.28% (inactive)
14,COc1cc(CNCc2ccc(OC)c3ccccc23)cc(OC)c1OC,-10.2% (inactive)
15,COc1ccc(NC(=O)CSc2nc(N)c(-c3ccccc3)c(=O)[nH]2)cc1,-6.21% (inactive)
16,COc1ccc(Nc2nc(NCc3ccco3)nc(N/N=C/c3ccccc3Cl)n2)cc1,43% (active)
17,O=C(COc1coc(CN2CCN(c3ccccc3)CC2)cc1=O)Nc1ccccc1F,-11.2% (inactive)
18,Cc1ccc2c(c1)C1CN(C)CCC1N2S(=O)(=O)c1ccc(Oc2ccc([N+](=O)[O-])cc2)cc1 (configuration not stated),60.9% (active)
19,CCN(CC)CCOc1ccc2c(c1)C(=NNC(=O)c1ccccn1)c1cc(OCCN(CC)CC)ccc1-2,79.1% (active)
